An excerpt weighted towards active compounds, which were near 0.92% of everything screened.
RE007 growth inh: qHTS Assay for Inhibitors of the HIV-1 protein Vpr. hit rate 0.21% among 360,000. S. pombe RE007 Vpr strain, BacTiter-Glo ATP luminescence, 24 h. Potency, µM (highest dose often 92.2 µM), without a hit: top-dose activity change, negative = less growth, usual class: inhibitors. AID 651644, 2012; active = well fitted falling curve with a large enough effect; inconclusive = small, poorly fitted or top-dose-only effect; inactive = no such curve, though single readings can be large or run the other way; also: % is scaled to controls: 0 for no effect and ±100 for the full control effect; nearly all actives have a fitted effect of over 50% in size
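Fission yeast RE007 carrying one integrated HIV-1 vpr copy, seeded at OD 0.01 in PMG+AL medium with 23 nL pinned compound. Grown 24 h at 30 degrees; viability read by BacTiter-Glo luminescence after 5 min.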
TbPYK inhibitor: qHTS of Trypanosoma Brucei Inhibitors; pyruvate kinase (Trypanosoma brucei), Q57TT1; TbPYK enzyme, Kinase-Glo Plus ATP luminescence, 45 min; Potency, µM (highest dose often 76.8 µM), without a hit: at the highest dose activity, negative = inhibition, actives largely listed as inhibitors; hit rate 0.12% among 410,000; AID 624173, 2012; also: % is scaled to controls: 0 for no effect and ±100 for the full control effect; nearly all actives have a fitted effect of over 50% in size
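Enzyme and substrate buffer are dispensed first and compound is pin-transferred. ADP at 130 uM final then starts the reaction, which runs 45 min at room temperature. Detection reagent is added for 10 min before luminescence is imaged.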
AMA1-RON2 inh: qHTS for Inhibitors of AMA1-RON; Towards Development of Antimalarial Drug Lead: Primary Screen; Plasmodium falciparum AMA1 (3D7) - RON2 peptide interaction; AlphaScreen AMA1-biotinylated RON2 peptide binding; Potency, µM (highest dose often 58.2 µM), inactives show top-dose activity change, negative = inhibition, most hits filed as inhibitors; hit rate 0.2% among 360,000;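 also: 0% = vehicle wells and -100% = peptide control; nearly all actives have a fitted effect of over 45% in size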
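AMA1 (3D7) with his tag at 25 nM final met compounds first, then biotinylated RON2 peptide at 25 nM; detection used donor plus acceptor beads, 10 µg/mL apiece, read by AlphaScreen after 30 min at room temperature.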
NS1 inh: qHTS Assay for Inhibitors of Influenza NS1 Protein Function. Potency, µM (doses to about 46.1 µM), for inactives: top-dose activity, positive = more growth. hit rate 0.4% among 270,000. AID 2326, 2010; calls by dose curve; also: actives are rising curves; nearly all actives have a fitted effect of over 50% in size
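Compounds were scored for reversing the slow growth caused by influenza A NS1 in S. cerevisiae, measured by optical density at 600 nm. Assay medium contained 2% galactose at pH 6.0; NS1-free yeast of the same strain were the positive control.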
LmPK inhibitor: qHTS Assay for Inhibitors of Leishmania Mexicana Pyruvate Kinase (LmPK); Q27686; purified LmPK, Kinase-Glo ATP luminescence, 1 h; Potency, µM (series often up to 57.5 µM), for the others: at the highest dose activity change, negative = inhibition, actives largely listed as inhibitors; hit rate 0.37% among 290,000; also: % is scaled to controls: 0 for no effect and ±100 for the full control effect
Target sequence (Q27686 whole entry, looked up): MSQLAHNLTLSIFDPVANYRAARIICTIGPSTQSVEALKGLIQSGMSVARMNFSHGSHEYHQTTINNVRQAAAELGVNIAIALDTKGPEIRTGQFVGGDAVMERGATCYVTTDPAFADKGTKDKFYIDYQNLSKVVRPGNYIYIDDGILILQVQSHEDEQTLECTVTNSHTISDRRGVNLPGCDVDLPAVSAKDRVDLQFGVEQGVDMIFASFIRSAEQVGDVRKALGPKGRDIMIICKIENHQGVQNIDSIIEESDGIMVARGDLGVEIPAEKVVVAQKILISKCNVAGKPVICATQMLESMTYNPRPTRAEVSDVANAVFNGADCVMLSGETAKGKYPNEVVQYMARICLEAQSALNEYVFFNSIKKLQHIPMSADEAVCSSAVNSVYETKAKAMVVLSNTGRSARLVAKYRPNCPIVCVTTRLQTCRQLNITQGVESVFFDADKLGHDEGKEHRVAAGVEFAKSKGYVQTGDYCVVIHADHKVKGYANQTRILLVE
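Screened at intermediate enzyme activity to detect both inhibitors and activators: LmPK at 0.1 nM, with a 0.5 nM enzyme column as activation reference. PEP 0.5 mM, ADP 0.1 mM; ATP detected by luminescence after 1 h.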
* = called active by the depositor; ? = inconclusive; · = no result shown; [ ] = another dose, or the depositor's remark. Unless noted, calls follow the shape of the dose curve; as a rule, active = well fitted curve in the direction sought with a large enough effect; inconclusive = small, poorly fitted or top-dose-only effect, or another doubt; inactive = no such curve, though single readings can be large; an effect the other way counts as inactive or inconclusive. Potency is read from the fitted curve at half-maximal effect.

SMILES | RE007 growth inh | TbPYK inhibitor | AMA1-RON2 inh | NS1 inh | LmPK inhibitor
COC(=O)C1=C(C)NC2=C(C(=O)CC(C)(C)C2)C1c1ccccn1 (stereo unspecified) | -10.0% | 5.2% | 3.5% | -0.4% | -10.3%
O=P(O)(O)O[C@@H]1O[C@H](CO)[C@@H](O)[C@H](O)[C@@H]1O | · | · | · | -5.2% | ·
CC(=O)N1CCc2cc(CNS(=O)(=O)c3ccccc3C(F)(F)F)ccc21 | · | -5.4% | · | · | ·
Cc1ccc(C(=O)c2no[n+]([O-])c2C(=O)c2ccc(C)cc2)cc1 | 31.6µM* | -5.0% | 1.8% | -65.1% | 1.8%
O=C1N=c2ccccc2=C1c1sc(=O)[nH]c1O | 9.2% | ? | 13.6% | -2.4% | 10µM*
Cc1ccc(O)c(NC2=C(Cl)C(=O)N(Cc3ccccc3)C2=O)c1 | 3.6% | 35.5µM* | 21.9% | 8.6% | -9.5%
COc1ccc(C(=O)N2CCN(c3nc4c(C)c(Cl)ccc4s3)CC2)c(OC)c1 | · | 2.2% | · | · | ·
CNC(CC(=O)c1ccc([N+](=O)[O-])cc1)C(Cl)(Cl)Cl (stereo unspecified) | 12.6µM* | 12.6µM* | -10.7% | -24.5% | -10.9%
CCSc1nnc(NC(=O)c2c(-c3ccccc3Cl)noc2C)s1 | -7.9% | -1.0% | -8.6% | ? | 13.6%
CCC(C)C1OC2(C=CC1C)CC1CC(C/C=C(\C)C(OC3CC(OC)C(OC4CC(OC)C(NC(C)=O)C(C)O4)C(C)O3)C(C)/C=C/C=C3\COC4C(O)C(C)=CC(C(=O)O1)C34O)O2 (stereo unspecified) (tested in a mixture with another compound) | · | -4.5% | · | · | ·
O=C(c1ccncc1)N1CCc2ccccc2C1 | 14.3% | -0.4% | -3.4% | 0.7% | -0.3%
Cc1cc(N=Nc2ccccc2C)ccc1N | ? | -1.9% | 11.2µM* | · | ·
c1ccc(-c2noc(-c3ccc4c(c3)OCO4)n2)nc1 | ? | 11.2µM* | 7.3% | ? | 3.16µM*
CCOc1ccc(N2C(=O)CC(N3CCN(c4ccccc4OC)CC3)C2=O)cc1 (stereo unspecified) | 28.2µM* | -2.8% | 1.1% | -14.5% | 2.6%
O=S(=O)(c1ccccc1)c1nnn2c1nc(NCc1ccccc1)c1cc(Cl)ccc12 | · | 0.9% | · | · | ·
CC(C)C(Cl)=NOC(=O)Nc1ccc(F)cc1 | 10µM* | -9.1% | 4.8% | · | ·
CCCOc1ccc(N2C(=O)CC(N3CCN(c4ccccc4OC)CC3)C2=O)cc1 (stereo unspecified) | ? | -4.1% | -9.9% | -33.1% | 0.5%
COc1cccc(-c2ccc(SCc3ccccn3)nn2)c1 | -23.3% | -6.4% | -8.3% | · | 14.1µM*
C[C@H]1Cc2c(-c3ccccc3)nc3c(c2CO1)CN(C(=O)C1CCCCC1)CC3 | · | · | · | · | -1.8%[11.5 µM]
COc1ccc(-c2c3c([nH]c(=S)c2C#N)CCC3)cc1 | 9.5% | 12.6µM* | -7.5% | 24.4% | 5.2%
c1ccc(-c2noc(C3CCCCC3)n2)nc1 | 35.5µM* | 2.6% | -6.8% | 2.0% | ?
Cc1cccc(-c2noc(CN(C(=O)c3c(-c4ccccc4Cl)noc3C)C(C)C)n2)c1 | -6.0% | -0.1% | -0.7% | -45.1% | 14.5%
O=C1c2ccccc2C(=O)N1CCSc1n[nH]c(=S)s1 | -6.7% | 28.2µM* | 29.7% | 0.6% | 16.6%
COc1ccccc1CNC(=O)Cn1c(-c2cccs2)cc2cc(F)ccc21 | · | 2.3% | · | · | ·
COc1ccc(C2Nc3ccccc3C(=O)N2Cc2ccco2)cc1COc1ccccc1F (stereo unspecified) | 5.6% | -3.4% | -11.4% | 4.7% | -1.4%
C=CCN1C(=O)/C(=C/c2cccs2)C(=O)NC1=S | ? | 35.5µM* | 2.0% | -2.0% | 7.9%
O=C1[C@H]2[C@H]3C=C[C@@H](C4[C@H]3[C@@H]3C(=O)N(CN5CCSCC5)C(=O)[C@H]43)[C@H]2C(=O)N1CN1CCSCC1 (stereo partly specified) | · | · | · | 4.9% | ·
